# According to publication PMC7862700, “An all-to-all approach to the identification of sequence-specific readers for epigenetic DNA modifications on cytosine”:
# Tests used:
# Experiment in all cases: DAPPL (digital affinity profiling via proximity ligation, sequencing); 10 mM Tris-HCl pH 7.5, 50 mM NaCl, 1 mM DTT, 4% glycerol, room temperature, 30 min; GST-TFs on glutathione beads, 16-mer random dsDNA library, 0.1% formaldehyde crosslink after washing; high values mean tight binding
# FLI1 = biological target: T1, FLI1 (Homo sapiens, UniProt Q01543 1-452); details: protein: recombinant; tags: N-terminal GST; dsDNA, one strand shown
# T1 sequence: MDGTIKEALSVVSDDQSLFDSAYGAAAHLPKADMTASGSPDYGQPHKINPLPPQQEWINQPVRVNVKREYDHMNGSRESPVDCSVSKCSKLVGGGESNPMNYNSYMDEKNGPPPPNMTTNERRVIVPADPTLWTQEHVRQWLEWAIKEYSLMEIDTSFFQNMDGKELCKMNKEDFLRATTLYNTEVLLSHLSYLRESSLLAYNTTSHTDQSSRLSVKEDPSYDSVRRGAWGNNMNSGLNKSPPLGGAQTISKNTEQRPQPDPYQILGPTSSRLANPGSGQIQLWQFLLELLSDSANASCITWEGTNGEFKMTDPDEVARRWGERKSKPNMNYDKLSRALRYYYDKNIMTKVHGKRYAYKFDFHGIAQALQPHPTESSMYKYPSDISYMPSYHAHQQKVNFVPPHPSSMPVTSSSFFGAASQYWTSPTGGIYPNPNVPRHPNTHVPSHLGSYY
# Summary of the method: (§1)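 Pools were built from human transcription factors expressed in yeast as GST fusions, captured on glutathione beads and DNA-barcoded, along with a tag-only sample. Incubation with 200 nmole of a 16-mer random double-stranded DNA library lasted 30 min at room temperature in Tris/NaCl/DTT/glycerol buffer, and was followed by washing, 0.1% formaldehyde crosslinking, proximity ligation, PCR amplification and Illumina NextSeq500 sequencing. Binding signal is the quotient of each hexamer's read frequency for a factor and its frequency for the tag-only sample.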
# ELK1 = biological target: T2, ELK1 (Homo sapiens, UniProt P19419 1-428); details: protein: recombinant; tags: N-terminal GST; dsDNA, one strand shown
# T2 sequence: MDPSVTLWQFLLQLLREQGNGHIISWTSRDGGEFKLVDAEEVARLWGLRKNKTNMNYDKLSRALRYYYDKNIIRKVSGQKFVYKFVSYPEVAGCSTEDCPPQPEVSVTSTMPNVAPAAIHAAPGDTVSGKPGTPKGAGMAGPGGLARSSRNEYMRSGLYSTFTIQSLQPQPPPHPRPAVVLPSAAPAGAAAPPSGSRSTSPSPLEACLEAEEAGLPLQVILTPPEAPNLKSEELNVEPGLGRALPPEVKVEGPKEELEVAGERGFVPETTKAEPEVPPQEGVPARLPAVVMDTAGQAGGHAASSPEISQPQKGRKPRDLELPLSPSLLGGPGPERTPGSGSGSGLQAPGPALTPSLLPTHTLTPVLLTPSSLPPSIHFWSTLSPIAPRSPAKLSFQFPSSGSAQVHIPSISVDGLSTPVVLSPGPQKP
# Summary of the method: as §1
# GABPA = biological target: T3, GABPA (Homo sapiens, UniProt Q06546 1-454); details: protein: recombinant; tags: N-terminal GST; dsDNA, one strand shown
# T3 sequence: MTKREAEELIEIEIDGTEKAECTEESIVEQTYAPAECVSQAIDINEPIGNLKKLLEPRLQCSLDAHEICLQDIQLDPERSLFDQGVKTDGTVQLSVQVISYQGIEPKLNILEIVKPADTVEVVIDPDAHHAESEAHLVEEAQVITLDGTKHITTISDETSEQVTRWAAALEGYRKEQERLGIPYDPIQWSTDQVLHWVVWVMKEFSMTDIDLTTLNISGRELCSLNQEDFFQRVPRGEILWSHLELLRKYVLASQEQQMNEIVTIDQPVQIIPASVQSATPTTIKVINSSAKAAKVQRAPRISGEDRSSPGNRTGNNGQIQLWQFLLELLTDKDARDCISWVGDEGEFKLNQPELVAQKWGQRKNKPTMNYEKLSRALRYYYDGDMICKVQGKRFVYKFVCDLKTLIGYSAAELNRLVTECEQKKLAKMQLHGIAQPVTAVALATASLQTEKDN
# Summary of the method: as §1
# ERG = biological target: T4, ERG (Homo sapiens, UniProt P11308 1-479); details: protein: recombinant; tags: N-terminal GST; dsDNA, one strand shown
# T4 sequence: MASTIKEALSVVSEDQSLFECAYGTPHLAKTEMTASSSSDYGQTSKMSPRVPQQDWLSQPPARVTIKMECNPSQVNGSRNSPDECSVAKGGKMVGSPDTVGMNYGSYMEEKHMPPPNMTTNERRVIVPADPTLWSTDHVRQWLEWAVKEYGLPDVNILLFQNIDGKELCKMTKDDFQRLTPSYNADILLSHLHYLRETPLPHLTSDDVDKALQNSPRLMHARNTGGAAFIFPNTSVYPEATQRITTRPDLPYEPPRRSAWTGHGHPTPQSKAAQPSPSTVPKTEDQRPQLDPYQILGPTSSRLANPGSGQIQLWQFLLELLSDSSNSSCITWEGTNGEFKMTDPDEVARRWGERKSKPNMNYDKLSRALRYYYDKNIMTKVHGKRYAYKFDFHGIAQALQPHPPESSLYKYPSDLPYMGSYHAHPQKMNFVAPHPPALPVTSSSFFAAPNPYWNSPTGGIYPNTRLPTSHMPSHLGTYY
# Summary of the method: as §1
# ELF1 = ELF1 (Homo sapiens, UniProt P32519 1-619); details: protein: recombinant; tags: N-terminal GST; dsDNA, one strand shown
# Summary of the method: as §1
# EHF = biological target: T5, EHF (Homo sapiens, UniProt Q9NZC4 1-300); details: protein: recombinant; tags: N-terminal GST; dsDNA, one strand shown
# T5 sequence: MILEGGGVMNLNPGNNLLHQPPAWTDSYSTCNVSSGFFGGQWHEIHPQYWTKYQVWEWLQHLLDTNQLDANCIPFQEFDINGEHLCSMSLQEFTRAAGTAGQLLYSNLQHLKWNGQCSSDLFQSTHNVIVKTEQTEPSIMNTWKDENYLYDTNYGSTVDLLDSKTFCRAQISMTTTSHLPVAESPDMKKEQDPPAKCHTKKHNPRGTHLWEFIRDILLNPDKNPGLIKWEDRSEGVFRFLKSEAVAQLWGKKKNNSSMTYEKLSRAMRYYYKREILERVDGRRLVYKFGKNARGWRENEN
# Summary of the method: as §1
# SPI1 = SPI1 (Homo sapiens, UniProt P17947 1-270); details: protein: recombinant; tags: N-terminal GST; dsDNA, one strand shown
# Summary of the method: as §1
# SPIB = SPIB (Homo sapiens, UniProt Q01892 1-262); details: protein: recombinant; tags: N-terminal GST; dsDNA, one strand shown
# Summary of the method: as §1
# ELK3 = biological target: T6, ELK3 (Homo sapiens, UniProt P41970 1-407); details: protein: recombinant; tags: N-terminal GST; dsDNA, one strand shown
# T6 sequence: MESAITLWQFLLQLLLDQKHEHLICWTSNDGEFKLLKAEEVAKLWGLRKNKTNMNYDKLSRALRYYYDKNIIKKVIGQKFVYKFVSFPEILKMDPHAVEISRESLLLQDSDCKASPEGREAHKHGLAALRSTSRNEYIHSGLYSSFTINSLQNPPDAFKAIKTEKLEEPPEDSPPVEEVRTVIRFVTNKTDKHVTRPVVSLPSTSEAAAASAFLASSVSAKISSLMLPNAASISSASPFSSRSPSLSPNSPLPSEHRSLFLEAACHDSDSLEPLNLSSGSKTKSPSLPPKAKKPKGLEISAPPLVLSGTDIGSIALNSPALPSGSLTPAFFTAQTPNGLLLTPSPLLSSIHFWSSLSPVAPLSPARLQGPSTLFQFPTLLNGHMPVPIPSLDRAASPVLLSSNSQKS
# Summary of the method: as §1
# FEV = biological target: T7, FEV (Homo sapiens, UniProt Q99581 1-238); details: protein: recombinant; tags: N-terminal GST; dsDNA, one strand shown
# T7 sequence: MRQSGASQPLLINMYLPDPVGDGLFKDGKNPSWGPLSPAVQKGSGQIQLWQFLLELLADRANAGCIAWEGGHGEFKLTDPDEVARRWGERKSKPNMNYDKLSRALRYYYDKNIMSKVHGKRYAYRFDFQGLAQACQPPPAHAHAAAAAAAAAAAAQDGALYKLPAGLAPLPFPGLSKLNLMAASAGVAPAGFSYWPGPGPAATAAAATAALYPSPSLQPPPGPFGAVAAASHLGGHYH
# Summary of the method: as §1
# ETV5 = ETV5 (Homo sapiens, UniProt P41161 1-510); details: protein: recombinant; tags: N-terminal GST; dsDNA, one strand shown
# Summary of the method: as §1
# HSF1 = HSF1 (Homo sapiens, UniProt Q00613 1-529); details: protein: recombinant; tags: N-terminal GST; chain copies: 3; dsDNA, one strand shown
# Summary of the method: as §1
# SPIC = biological target: T8, SPIC (Homo sapiens, UniProt Q8N5J4 1-248); details: protein: recombinant; tags: N-terminal GST; dsDNA, one strand shown
# T8 sequence: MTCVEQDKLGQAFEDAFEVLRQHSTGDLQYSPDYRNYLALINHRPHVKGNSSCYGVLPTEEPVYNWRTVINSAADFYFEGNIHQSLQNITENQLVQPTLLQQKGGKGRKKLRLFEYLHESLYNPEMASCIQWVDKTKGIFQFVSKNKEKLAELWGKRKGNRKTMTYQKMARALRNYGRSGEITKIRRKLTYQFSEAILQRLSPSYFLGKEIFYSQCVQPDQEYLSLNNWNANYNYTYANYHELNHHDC
# Summary of the method: as §1
# ELF4 = ELF4 (Homo sapiens, UniProt Q99607 1-663); details: protein: recombinant; tags: N-terminal GST; dsDNA, one strand shown
# Summary of the method: as §1
# ELK4 = biological target: T9, ELK4 (Homo sapiens, UniProt P28324-2 1-405); details: protein: recombinant; tags: N-terminal GST; dsDNA, one strand shown
# T9 sequence: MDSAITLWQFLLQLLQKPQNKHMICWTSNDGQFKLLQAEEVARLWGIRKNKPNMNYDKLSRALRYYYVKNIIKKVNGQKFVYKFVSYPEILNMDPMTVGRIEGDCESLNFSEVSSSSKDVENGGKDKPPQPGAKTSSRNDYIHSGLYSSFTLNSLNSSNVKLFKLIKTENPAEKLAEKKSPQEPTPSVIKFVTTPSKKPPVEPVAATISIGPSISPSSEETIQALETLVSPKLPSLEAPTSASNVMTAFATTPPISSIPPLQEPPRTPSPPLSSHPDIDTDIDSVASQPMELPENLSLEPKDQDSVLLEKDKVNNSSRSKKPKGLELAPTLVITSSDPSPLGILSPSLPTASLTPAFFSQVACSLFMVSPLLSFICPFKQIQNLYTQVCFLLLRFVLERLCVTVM
# Summary of the method: as §1
# ETV2 = biological target: T10, ETV2 (Homo sapiens, UniProt O00321 1-342); details: protein: recombinant; tags: N-terminal GST; dsDNA, one strand shown
# T10 sequence: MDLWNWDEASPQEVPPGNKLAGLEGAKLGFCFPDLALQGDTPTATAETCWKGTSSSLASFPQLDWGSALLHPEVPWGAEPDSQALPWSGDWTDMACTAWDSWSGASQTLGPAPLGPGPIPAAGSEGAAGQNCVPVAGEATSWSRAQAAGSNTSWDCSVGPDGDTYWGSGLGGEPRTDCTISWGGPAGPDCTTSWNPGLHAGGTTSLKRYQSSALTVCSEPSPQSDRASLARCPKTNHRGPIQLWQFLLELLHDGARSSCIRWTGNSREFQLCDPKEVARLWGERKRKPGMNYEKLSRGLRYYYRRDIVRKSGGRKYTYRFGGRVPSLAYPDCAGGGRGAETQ
# Summary of the method: as §1
# ELF3 = biological target: T11, ELF3 (Homo sapiens, UniProt P78545 1-371); details: protein: recombinant; tags: N-terminal GST; dsDNA, one strand shown
# T11 sequence: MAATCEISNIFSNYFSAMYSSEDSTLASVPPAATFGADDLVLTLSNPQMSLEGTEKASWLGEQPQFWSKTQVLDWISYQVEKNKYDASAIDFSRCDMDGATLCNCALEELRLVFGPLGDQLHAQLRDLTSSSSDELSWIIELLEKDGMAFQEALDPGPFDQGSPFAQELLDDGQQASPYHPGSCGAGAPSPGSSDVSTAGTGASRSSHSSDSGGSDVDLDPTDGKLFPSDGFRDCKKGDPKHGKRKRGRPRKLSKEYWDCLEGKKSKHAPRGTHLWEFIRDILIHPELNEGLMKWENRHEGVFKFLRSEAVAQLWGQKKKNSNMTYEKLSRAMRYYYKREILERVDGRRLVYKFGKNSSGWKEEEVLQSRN
# Summary of the method: as §1
# ETV1 = ETV1 (Homo sapiens, UniProt P50549 1-477); details: protein: recombinant; tags: N-terminal GST; dsDNA, one strand shown
# Summary of the method: as §1
# Sequence of ETV1 (P50549 whole entry): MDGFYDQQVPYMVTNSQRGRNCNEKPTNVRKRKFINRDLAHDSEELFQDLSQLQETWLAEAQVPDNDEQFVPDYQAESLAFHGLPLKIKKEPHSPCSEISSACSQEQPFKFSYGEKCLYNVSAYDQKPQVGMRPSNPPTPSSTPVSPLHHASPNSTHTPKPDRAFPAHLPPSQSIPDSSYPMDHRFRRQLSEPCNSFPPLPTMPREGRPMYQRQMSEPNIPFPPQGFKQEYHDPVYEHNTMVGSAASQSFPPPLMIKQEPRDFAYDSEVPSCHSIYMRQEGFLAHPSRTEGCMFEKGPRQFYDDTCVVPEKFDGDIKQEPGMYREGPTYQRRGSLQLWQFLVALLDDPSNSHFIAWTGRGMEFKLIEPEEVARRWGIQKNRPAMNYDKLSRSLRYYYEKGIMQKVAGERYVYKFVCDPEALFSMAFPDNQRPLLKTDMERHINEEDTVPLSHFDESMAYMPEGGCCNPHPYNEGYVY
# Sequence of HSF1 (Q00613 whole entry): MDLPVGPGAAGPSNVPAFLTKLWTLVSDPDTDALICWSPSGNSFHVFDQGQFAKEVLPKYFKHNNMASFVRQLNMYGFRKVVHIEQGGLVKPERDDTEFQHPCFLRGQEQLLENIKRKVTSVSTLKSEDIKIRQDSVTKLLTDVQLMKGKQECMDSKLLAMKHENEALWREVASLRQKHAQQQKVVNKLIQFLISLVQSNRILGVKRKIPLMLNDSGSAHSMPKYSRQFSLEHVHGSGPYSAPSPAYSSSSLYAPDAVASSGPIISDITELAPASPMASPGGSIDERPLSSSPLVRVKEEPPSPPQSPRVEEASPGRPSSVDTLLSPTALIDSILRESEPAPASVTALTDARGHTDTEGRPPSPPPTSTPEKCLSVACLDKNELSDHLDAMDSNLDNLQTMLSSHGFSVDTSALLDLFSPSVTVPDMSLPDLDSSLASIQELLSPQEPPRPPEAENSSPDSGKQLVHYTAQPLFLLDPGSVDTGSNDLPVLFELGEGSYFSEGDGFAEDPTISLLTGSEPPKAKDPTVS
# Sequence of ELF4 (Q99607 whole entry): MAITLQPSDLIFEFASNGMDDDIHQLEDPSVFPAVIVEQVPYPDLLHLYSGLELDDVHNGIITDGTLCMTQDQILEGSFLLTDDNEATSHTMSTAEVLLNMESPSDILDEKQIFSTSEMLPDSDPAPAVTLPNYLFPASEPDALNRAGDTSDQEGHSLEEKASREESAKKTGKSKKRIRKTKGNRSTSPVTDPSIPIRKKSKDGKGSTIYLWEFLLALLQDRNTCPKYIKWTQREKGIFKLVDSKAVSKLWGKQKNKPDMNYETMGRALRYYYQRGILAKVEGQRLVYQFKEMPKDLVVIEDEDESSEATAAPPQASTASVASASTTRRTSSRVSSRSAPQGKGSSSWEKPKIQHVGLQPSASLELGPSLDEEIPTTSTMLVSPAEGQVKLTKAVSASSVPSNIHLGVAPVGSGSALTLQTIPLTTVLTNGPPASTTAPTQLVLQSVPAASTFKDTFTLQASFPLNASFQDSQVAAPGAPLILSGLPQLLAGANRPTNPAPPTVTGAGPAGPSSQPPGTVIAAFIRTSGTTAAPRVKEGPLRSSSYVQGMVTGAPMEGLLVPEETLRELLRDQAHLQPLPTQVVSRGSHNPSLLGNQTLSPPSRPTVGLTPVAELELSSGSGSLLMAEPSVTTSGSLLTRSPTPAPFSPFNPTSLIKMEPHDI
# Sequence of SPIB (Q01892 whole entry): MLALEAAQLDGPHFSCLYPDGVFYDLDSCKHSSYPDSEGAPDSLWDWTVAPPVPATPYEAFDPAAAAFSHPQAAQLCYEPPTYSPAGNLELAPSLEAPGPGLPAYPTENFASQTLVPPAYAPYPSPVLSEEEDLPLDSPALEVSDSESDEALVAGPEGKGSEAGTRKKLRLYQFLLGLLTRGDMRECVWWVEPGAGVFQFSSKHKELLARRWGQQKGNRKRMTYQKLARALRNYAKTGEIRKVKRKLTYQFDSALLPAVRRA
# Sequence of ELF1 (P32519 whole entry): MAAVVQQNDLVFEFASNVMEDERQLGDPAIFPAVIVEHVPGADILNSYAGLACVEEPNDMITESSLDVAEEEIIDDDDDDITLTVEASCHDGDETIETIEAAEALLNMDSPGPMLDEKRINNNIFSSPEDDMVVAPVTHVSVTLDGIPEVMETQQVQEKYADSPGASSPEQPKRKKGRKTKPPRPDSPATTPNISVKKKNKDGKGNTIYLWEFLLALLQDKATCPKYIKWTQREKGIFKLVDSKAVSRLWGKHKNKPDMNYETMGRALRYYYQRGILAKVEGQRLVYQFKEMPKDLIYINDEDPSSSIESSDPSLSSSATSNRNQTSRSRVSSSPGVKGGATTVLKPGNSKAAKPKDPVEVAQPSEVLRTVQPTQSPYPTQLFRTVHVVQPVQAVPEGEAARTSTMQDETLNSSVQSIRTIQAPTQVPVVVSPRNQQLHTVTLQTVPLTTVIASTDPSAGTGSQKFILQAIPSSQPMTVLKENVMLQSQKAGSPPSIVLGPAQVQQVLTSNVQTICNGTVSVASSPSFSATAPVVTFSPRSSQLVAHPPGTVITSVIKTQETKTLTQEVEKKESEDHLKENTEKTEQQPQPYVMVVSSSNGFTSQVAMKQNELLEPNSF
# Sequence of ETV5 (P41161 whole entry): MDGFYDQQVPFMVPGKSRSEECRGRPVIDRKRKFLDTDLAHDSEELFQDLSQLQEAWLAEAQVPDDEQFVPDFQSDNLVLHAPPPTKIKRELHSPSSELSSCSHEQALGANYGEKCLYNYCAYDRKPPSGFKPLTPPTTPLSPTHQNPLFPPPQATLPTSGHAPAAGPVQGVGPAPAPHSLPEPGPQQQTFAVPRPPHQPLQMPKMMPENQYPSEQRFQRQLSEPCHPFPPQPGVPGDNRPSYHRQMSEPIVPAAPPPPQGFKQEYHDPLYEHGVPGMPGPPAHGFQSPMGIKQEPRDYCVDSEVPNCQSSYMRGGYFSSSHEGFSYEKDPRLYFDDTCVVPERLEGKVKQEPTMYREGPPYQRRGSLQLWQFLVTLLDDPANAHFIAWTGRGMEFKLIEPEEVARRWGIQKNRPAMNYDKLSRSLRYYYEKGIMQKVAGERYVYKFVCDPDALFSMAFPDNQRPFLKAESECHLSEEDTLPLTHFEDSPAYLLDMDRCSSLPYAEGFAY
sequence,measurement,setting,value
GTAACT,binding signal,FLI1,"1.31 fold enrichment (6-mer frequency, TF over GST control)"
same,binding signal,ELK1,"1.25 fold enrichment (6-mer frequency, TF over GST control)"
same,binding signal,GABPA,"1.22 fold enrichment (6-mer frequency, TF over GST control)"
same,binding signal,ERG,"1.25 fold enrichment (6-mer frequency, TF over GST control)"
same,binding signal,ELF1,"1.22 fold enrichment (6-mer frequency, TF over GST control)"
same,binding signal,EHF,"1.21 fold enrichment (6-mer frequency, TF over GST control)"
same,binding signal,SPI1,"1.35 fold enrichment (6-mer frequency, TF over GST control)"
same,binding signal,SPIB,"1.28 fold enrichment (6-mer frequency, TF over GST control)"
same,binding signal,ELK3,"1.11 fold enrichment (6-mer frequency, TF over GST control)"
same,binding signal,FEV,"1.18 fold enrichment (6-mer frequency, TF over GST control)"
same,binding signal,ETV5,"1.21 fold enrichment (6-mer frequency, TF over GST control)"
same,binding signal,HSF1,"1.02 fold enrichment (6-mer frequency, TF over GST control)"
same,binding signal,SPIC,"1.37 fold enrichment (6-mer frequency, TF over GST control)"
same,binding signal,ELF4,"1.27 fold enrichment (6-mer frequency, TF over GST control)"
same,binding signal,ELK4,"1.26 fold enrichment (6-mer frequency, TF over GST control)"
same,binding signal,ETV2,"1.2 fold enrichment (6-mer frequency, TF over GST control)"
same,binding signal,ELF3,"1.16 fold enrichment (6-mer frequency, TF over GST control)"
same,binding signal,ETV1,"1.16 fold enrichment (6-mer frequency, TF over GST control)"
